Data published in PubChem BioAssay AID493203 (National Center for Advancing Translational Sciences (NCATS), 2011).
Results filed as inconclusive are left out. Active and inactive are the calls of the source. Calls come from the whole dose curve; as a rule, active = well fitted activation curve with a large enough effect; inconclusive = small, poorly fitted or top-dose-only effect; inactive = flat fitted curve, though single readings scatter.

test: qHTS Assay for NPC1 Promoter Activators: Initial hit validation from the primary screen; details: Huh7 NPC1 promoter-luciferase reporter, luminescence, 24 h; series mostly up to 46.1 µM
In short: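 Huh7 cells stably carrying NPC1 promoter-luciferase, 1500 cells per well in OP-MEM I with 10% FBS; compounds added after 2 hours and incubated 24 hours at 37C. Luminescence read 10 minutes after Amplite luciferase reagent.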
Potency is the fitted concentration of half-maximal effect.

Potency, inactive:
O=C(c1cc2cc([N+](=O)[O-])ccc2oc1=O)n1cccn1
COc1ccc(OC)c(S(=O)(=O)N2CCN3CCCC3C2)c1 (centres undefined)
CN(C)C(=O)[C@H]1C[C@H]1[C@@H](O)[C@H](CO)NC(=O)[C@H](COCc1ccccc1)NC(=O)OC(C)(C)C
NCCOc1ccccc1-c1ccccc1
O=C(O)CSc1nnc(-c2ccncc2)n1CCc1ccccc1
COc1cccc(NC(=O)CN2C(=O)CSc3ccc(S(=O)(=O)N4CCC(C)CC4)cc32)c1
COc1ccc(NC(=O)CCCN2C(=O)C(c3ccccc3)Oc3cccnc32)cc1OC (centres undefined)
CC(C)C1(CCNC(=O)c2cccs2)CCOC(C)(C)C1 (centres undefined)
O=C(NC1CCCC1)C(c1ccc(F)cc1)N(C(=O)c1csnn1)c1ccccc1 (centres undefined)
Cc1noc(/C=C/N(C)C)c1S(=O)(=O)N1CCCC(C(=O)N2CCCCC2)C1 (centres undefined)
Cc1nn(CCCC(=O)NCc2ccc(F)cc2)c(C)c1[N+](=O)[O-]
Cc1nc(SCC(=O)NC(=O)NC(C)(C)C)nc(C)c1C
Cc1ccc(S(=O)(=O)N2CCN(c3cnn(C)c(=O)c3Cl)CC2)cc1
O=C(NCCSCc1c(F)cccc1Cl)c1ccc(CN2CCOCC2)cc1
CCOC(=O)c1cc2sccc2n1CC(=O)N1CCCc2ccccc21
COCCn1c(SCc2ccc(C(=O)OC)o2)nc2cc(Cl)ccc2c1=O
COc1ccc(C)cc1N(C(=O)CNC(=O)c1ccco1)C(C(=O)NC1CCCC1)c1cccnc1 (centres undefined)
CC1CCCN(S(=O)(=O)c2ccc(C(=O)Nc3nnc(-c4ccncc4)o3)cc2)C1 (centres undefined)
CCN(CC)S(=O)(=O)c1ccc(NCc2ccccn2)nc1
COc1ccc(-c2csc(N(CCCN(C)C)C(=O)c3ccccc3C)n2)cc1
Cc1ccc(C(=O)NC2CCN(CC(=O)Nc3c(C)cc(C)cc3C)CC2)cc1
Cc1ccc(C2C3=C(CC(C)(C)CC3=O)N(CCN3CCOCC3)C3=C2C(=O)CC(C)(C)C3)cc1
O=CN1CCN(C(=O)c2ccccc2Cl)CC1
O=C(O)C1=CC[C@@H](c2ccc(Cl)cc2)N(S(=O)(=O)c2ccc(Cl)cc2)[C@H]1c1ccccc1
CC(=O)NC(CCCN1C(=O)c2ccccc2C1=O)c1nnn(C)n1 (centres undefined)
COc1ccc(NC(=O)Nc2ccc(Cc3ccncc3)cc2)cc1OC
O=C(N/N=C/c1ccc(-c2ccc(Br)cc2)o1)c1ccc2c(c1)OCO2
Brc1ccccc1-c1nnc(CSc2nnc3sc4ccccc4n23)o1
O=C(CCc1cccc(Cl)c1)NC1CCCN(Cc2ccccc2F)C1 (centres undefined)

Potency, active:
COc1ccc(-c2nnc(SCC(=O)/C(C#N)=C(\C)N)o2)cc1 0.223 µM
N#C/C(=C\c1ccc[nH]1)C(=O)Nc1ccccc1Cl 3.97 µM
COC(=O)c1ccc(NC(=O)c2ccc3nc(C)sc3c2)cc1 0.888 µM
O=C(NCCc1ccccc1)c1cc2ncc(Br)cn2n1 14.1 µM
O=C(CSc1nnc(-c2ccccn2)o1)Nc1ccccc1Cl 1.25 µM
